A selection: hits, their analogues and other compounds. The true share with any hit is near 19%.
TDP1 cell noCPT = qHTS for Inhibitors of human tyrosyl-DNA phosphodiesterase 1 (TDP1): qHTS in cells in absence of CPT. DT40 Tdp1-/- hTDP1 cells, no CPT, ATP luminescence, 48 h. Potency, µM (titrated, usually from 46.2 µM), without a hit: at the highest dose activity change, negative = growth inhibition, actives largely listed as inhibitors. 420,000 compounds, 15% hits. AID 686978, 2013; note: potency is the fitted concentration of half-maximal effect; nearly all actives have a fitted effect of over 55% in size
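Stably hTDP1-transfected Tdp1-null chicken DT40 cells were treated with library compounds minus camptothecin and grown for at least 48 hr at 37 °C, after which cellular ATP was quantified by luminescence.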
TDP1 cell CPT = growth inhibition of DT40 Tdp1-/-;hTDP1 cells with camptothecin (screen for TDP1 inhibitors) | chicken DT40 Tdp1-/-;hTDP1 cells + 20 nM CPT, ATP luminescence, 48 h | Potency, µM (highest dose often 46.2 µM), inactives show top-dose activity change, negative = growth inhibition, hits mostly inhibitors | 420,000 compounds, 12% hits | AID 686979; note: potency is the fitted concentration of half-maximal effect; nearly all actives have a fitted effect of over 55% in size
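Chicken DT40 Tdp1-/- cells stably complemented with human TDP1 were seeded at 400 cells/well in medium containing 20 nM camptothecin, exposed to pin-transferred compounds, and grown at 37 °C for at least 48 hr. Viability was read as ATP luminescence.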
ELG1 repair inh = inhibitors of ELG1-dependent DNA repair in HEK293T cells; HEK293T ELG1-luciferase reporter, luminescence, 16 h; DNA damage induced by 5-fluorouridine; Potency, µM (highest dose often 46.1 µM), for the others: top-dose activity change, negative = inhibition, usual class: inhibitors; 330,000 compounds, 2.3% hits; AID 504467; note: potency is the fitted concentration of half-maximal effect; nearly all actives have a fitted effect of over 55% in size
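HEK293T cells expressing luciferase-tagged ELG1 (2,000/well) received 5-Fluorouridine plus compound or DMSO for 16 hr at 37 °C. Luciferase was read by ONE-Glo luminescence after 30 min at room temperature.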
IL1B secr inh = inhibitors of inflammasome signaling (IL-1 beta secretion); THP-1 LPS/ATP IL-1B secretion, AlphaLISA, 16 h; active compounds read low; activity change, % at 57.5 µM; 360,000 compounds, 4.7% hits; AID 743279; in the data active = activity change below about -50%; inconclusive = mostly about -30% to -49%
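THP-1 cells pretreated 1 hr with compounds (up to 57.5 uM final), then stimulated with LPS (250 ng/mL final) plus ATP (1.25 mM final); secreted IL-1B measured by AlphaLISA after 16 hr, decreased signal indicating inhibition.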
TDP1 inh = TDP1 (human) enzyme inhibition; 350,000 compounds, 0.28% hits; AID 485290; recombinant TDP1, AlphaScreen DNA substrate cleavage; Potency, µM (series often up to 130 µM), for inactives: at the highest dose activity change, negative = inhibition, hits mostly inhibitors; note: potency is the fitted concentration of half-maximal effect; nearly all actives have a fitted effect of over 40% in size
Target sequence (Q9NUW8 whole entry, looked up): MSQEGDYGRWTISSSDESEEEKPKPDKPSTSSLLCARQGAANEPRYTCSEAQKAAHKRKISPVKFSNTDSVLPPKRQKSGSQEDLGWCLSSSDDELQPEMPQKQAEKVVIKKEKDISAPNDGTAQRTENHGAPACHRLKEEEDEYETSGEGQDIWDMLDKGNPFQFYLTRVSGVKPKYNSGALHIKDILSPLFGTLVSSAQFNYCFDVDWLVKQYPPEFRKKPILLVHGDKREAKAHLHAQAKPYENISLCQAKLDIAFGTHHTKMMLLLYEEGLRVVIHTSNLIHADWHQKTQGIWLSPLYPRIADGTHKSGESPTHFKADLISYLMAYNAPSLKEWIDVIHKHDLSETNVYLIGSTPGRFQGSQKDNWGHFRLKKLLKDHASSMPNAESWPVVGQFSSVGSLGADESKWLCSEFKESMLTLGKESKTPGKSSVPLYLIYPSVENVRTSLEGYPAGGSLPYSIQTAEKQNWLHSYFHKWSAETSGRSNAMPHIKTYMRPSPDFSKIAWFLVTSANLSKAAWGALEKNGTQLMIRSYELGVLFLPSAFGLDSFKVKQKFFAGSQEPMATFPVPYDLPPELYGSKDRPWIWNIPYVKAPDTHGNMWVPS
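Signal: AlphaScreen proximity between streptavidin donor and anti-FITC acceptor beads on intact substrate. Reaction: Tdp1 1 nM, substrate 15 nM final, 5 min RT after 15 min compound preincubation.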
Giardia kill = Giardia lamblia killing | Giardia lamblia trophozoite viability | 340,000 compounds, 0.15% hits | AID 540267 | activity change, % at 7.66 µM, hits read low; in the data active = activity change below about -80%; inconclusive = between about -30% and that limit;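 note: parasites exposed to compound for two days anaerobically before the ATP read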
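Giardia trophozoites, 100 cells per well, were exposed to compounds for 48 hrs at 37 deg C under anaerobic conditions; viability was then read as ATP content by bioluminescence after 15-30 min at room temperature.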
An asterisk follows results filed as active; u = inconclusive; x = no result given; [ ] = another dose, or the depositor's remark. Unless noted, calls come from the whole dose curve; as a rule, active = well fitted curve in the direction sought with a large enough effect; inconclusive = small, poorly fitted or top-dose-only effect, or another doubt; inactive = no such curve, though single readings can be large; an effect the other way counts as inactive or inconclusive. % is set by controls: 0 for no effect and ±100 for the full control effect.

SMILES	TDP1 cell noCPT	TDP1 cell CPT	ELG1 repair inh	IL1B secr inh	TDP1 inh	Giardia kill
O=Cc1ccc(O)cc1O	-12%	-1%	0%	-5	x	11
CCOc1ccc(CCN2C(=S)N([C@@H](Cc3ccc(O)cc3)CN3CCC[C@@H]3CN3C(=S)NC[C@@H]3CC(C)C)C[C@@H]2Cc2ccccc2)cc1	5.2µM*	4.6µM*	x	-16	x	x
CCCC[N+](CC#CCO)(CC#Cc1ccccc1)CCCC	9.2µM*	u	-15%	-14	1%	-5
COc1cccc(C(=O)Nc2nnc(SCC(=O)NC3CCCC3)s2)c1	-6%	2%	u	9	2%	u
Cc1c(NC(=O)c2cccc3c(Cl)cccc23)cccc1-c1nc2ccccc2o1	21µM*	15µM*	x	x	3%	x
Nc1ccc(S(=O)(=O)O)cc1	x	x	x	x	15%	x
CCc1ccccc1NC(=S)N1CCN(c2cccc(OC)c2)CC1	-3%	2%	-13%	19	x	-28
CCCCCCCCNc1ccccc1S(=O)(=O)NCc1ccccc1	18µM*	u	-9%	0	-15%[56.1 µM]	-4
Cn1c(CSCc2ccc(F)cc2)nnc1SCC(=O)Nc1nccs1	13µM*	10µM*	16µM*	14	0%	-8
CN1CCN(c2ncnc3c2[nH]c2ccc(F)cc23)CC1	u	u	-12%	-21	8%	9
CCN(CC)CCNC(=O)c1ccc(NC(=O)C2CC(=O)N(c3ccc4c(c3)OCCO4)C2)cc1 (configuration not stated)	-8%	-8%	13%	-7	0%	44
O=C(Nc1cc(S(=O)(=O)N2CCOCC2)ccc1-n1cncn1)c1ccc(Cl)cc1	29µM*	u	-11%	u	4%	-13
CSc1nc2ccc(NS(=O)(=O)c3c(Cl)cccc3Cl)cc2s1	2%	-12%	12%	4	2%	26
Cc1csc2c(N3CCN(C(=S)Nc4ccc(C(F)(F)F)cc4)CC3)ncnc12	u	u	u	12	4%	-19
O=S(=O)(N(Cc1ccccc1)[C@H](CO)Cc1ccccc1)N(Cc1ccccc1)[C@H](CO)Cc1ccccc1	u	u	14%	3	-1%	2
O=C(CSc1nc2nc3c(cc2c(=O)n1-c1ccccc1)CCCC3)Nc1ccccc1	u	u	u	38	2%	20
Cc1cccc(Oc2ncc(-c3ccc(Cl)cc3)cn2)c1C	21µM*	u	-21%	-25	-8%	-2
COc1ccccc1C(=O)NCC(=O)NC1CCCc2ccccc21 (configuration not stated)	u	u	-9%	29	8%	1
CCOc1ccccc1C(=O)N(CN1CCCC1=O)c1ccc(C)c(Cl)c1	3.7µM*	3.7µM*	2%	25	7%	17
COc1ccc(-c2noc(CN(C(=O)C(C)Oc3ccc(C)cc3)C(C)C)n2)cc1 (configuration not stated)	15µM*	16µM*	x	x	0%	x
COc1ccc(OC)c(C(=O)NC(CC(N)=O)c2ccc(NCCOc3ccccc3)c([N+](=O)[O-])c2)c1 (configuration not stated)	u	u	1%	-3	x	-19
O=C(Nc1nc2ccccc2[nH]1)c1cccc(S(=O)(=O)N2CCOCC2)c1	-41%	-7%	-11%	0	6%	-8
CCOC(=O)c1csc(NC(=O)CCS(=O)(=O)c2ccc(Cl)cc2)n1	18µM*	u	x	-12	x	x
Cc1ccc(N2CCOCC2)c2c1C(=O)c1ccccc1C2=O	16µM*	u	u	u	3%	-13
COc1ccc(-c2cn3cccnc3n2)cc1NC(=O)Cc1ccccc1	u	-27%	x	x	5%	x
SMILES	TDP1 cell noCPT	TDP1 cell CPT	ELG1 repair inh	IL1B secr inh	TDP1 inh	Giardia kill
CCn1ncc(C2=NOC(C(=O)NCc3ccccc3)C2)c1C (configuration not stated)	1.6µM*	1.2µM*	u	57	4%	2
Cc1ccc2c(c1)c1c3n2CCN(C(=O)c2cccc(C(F)(F)F)c2)C3CCC1 (configuration not stated)	23µM*	u	x	x	8%	x
COc1cc(S(=O)(=O)n2ccc(C)n2)c(C)cc1C	9%	-16%	x	18	x	x
COC(=O)NC(CC(C)=O)c1cccs1 (configuration not stated)	x	x	x	x	1%[21 µM]	x
Cc1ccc(Nc2c(-c3ccccn3)nc3ccc(C)cn23)cc1	7.3µM*	3.3µM*	u	0	12%	4
Cc1ccc(S(=O)(=O)n2cccc2C)cc1	-2%	u	x	4	x	2
CC(=O)NN1C(=O)/C(=C\c2ccc(Br)o2)SC1=S	16µM*	u	u	-97*	-5%	0
Cc1cccc(CNC(=O)c2oc3c(c2C)-c2nn(Cc4ccccc4Cl)cc2CC3)c1	21µM*	u	x	x	3%	x
N#C/C(=C\Nc1ccc2c(c1)OCCO2)c1nc2ccccc2[nH]1	21µM*	u	u	-24	-2%	6
CC1(c2ccccc2)CC(C)(C)N(C(=O)c2ccccc2Cl)c2ccccc21 (configuration not stated)	5.2µM*	6.5µM*	x	x	x	x
COc1ccc(/C=N/n2cnc3c([nH]c4ccc(F)cc43)c2=O)cc1CSc1ccccn1	7.3µM*	1.2µM*	-1%	3	4%	-17
COc1cc2c(cc1OC)C(c1c[nH]c3ccccc13)NCC2 (configuration not stated)	u	u	x	x	7%	x
CCOc1ccc(-c2nc(SCC(=O)NC3CCCC3)c(-c3ccccc3)[nH]2)cc1OC	u	u	x	x	8%	x
CCc1nnc(NC(=O)Nc2ccc(Cl)cc2)s1	u	-21%	u	-1	-10%	-14
Cc1ncc(C(O)c2ccccc2)n1Cc1ccccc1 (configuration not stated)	23µM*	u	x	15	x	x
CCCNC(=O)C1(C)CCN(Cc2ccc(-c3ccccc3)o2)C1 (configuration not stated)	u	23µM*	x	-14	x	x
O=C(NNc1ccccc1)c1ccccc1	-15%	-24%	x	18	x	3
CC(C)C(=O)N(Cc1cc2ccccc2[nH]c1=O)C(C)(C)C	21µM*	-18%	22%	11	0%	-4
O=c1[nH]c(NC2CCCCC2)c([N+](=O)[O-])c(=O)[nH]1	-18%	-5%	1%	17	0%	-6
COc1cc(C(=O)NCc2nnc(SCC(=O)NCCc3ccccc3)o2)cc(OC)c1OC	14%	-12%	-18%	34	1%	-20
Cn1c2c(c(=O)n(C)c1=O)C(C(F)(F)F)(C(F)(F)F)N=C(c1ccc(Cl)cc1)N2	1.3µM*	0.92µM*	0.65µM*	-2	2%	11
